# SENP7 block: inhibitors of human SENP7 protease; inhibition, % at 5 µM; hit rate 1.5% among 330,000; Q9BQF6; recombinant SENP7, Z-RLRGG-aminoluciferin luminescence, 40 min;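 active means inhibition above about 50% at the single test dose, limit read from the data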;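 further: plate controls were DMSO with enzyme for no effect and no enzyme buffer wells for full effect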
# SENP6 block: inhibitors of human SENP6 protease | Q9GZR1 | Recombinant SENP6 catalytic domain, aminoluciferin luminescence | inhibition, % at 10 µM | hit rate 1.8% among 330,000;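 active means inhibition above about 50% at the single tested dose, limit read from the data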;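 further: plate controls were DMSO wells with enzyme for no effect and DMSO wells lacking enzyme for full effect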
# SENP8 block-1: SENP8 (human) protease inhibition; inhibition, % at 20 µM; recombinant SENP8, Nedd8 substrate fluorescence; hit rate 0.64% among 360,000; AID 602440; in the data active means inhibition mostly above about 40%, no sharp cut-off; inactive means mostly below about 27%
# Target sequence (Q96LD8 whole entry, looked up): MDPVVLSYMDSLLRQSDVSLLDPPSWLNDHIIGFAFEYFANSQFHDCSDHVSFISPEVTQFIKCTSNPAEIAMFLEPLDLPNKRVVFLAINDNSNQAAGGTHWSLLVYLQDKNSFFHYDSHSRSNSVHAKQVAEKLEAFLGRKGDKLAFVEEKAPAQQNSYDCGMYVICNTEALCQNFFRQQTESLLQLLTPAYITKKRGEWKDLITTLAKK
# Platelet DG rel: platelet dense granule release activity; hit rate 0.22% among 300,000; human platelet-rich plasma, SFLLRN dense granule ATP release, luminescence; inhibition, %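 (compounds screened at 7.5 µM in platelet-rich plasma)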; AID 1663;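 active means mean replicate score, as percent of positive control, at or above 50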
# SENP8 block-2: blocks the human protease SENP8. purified SENP8, Z-RLRGG-aminoluciferin cleavage, luminescence. inhibition, % at 10 µM. hit rate 1.2% among 330,000. AID 2540; in the data active means inhibition above about 50%
# SENP8 conf: human SENP8 inhibition, confirmed. shares compounds with SENP7 block. Recombinant SENP8, Z-RLRGG-aminoluciferin luminescence, 60 min. inhibition, % at 12.5 µM. hit rate 40% among 6,200;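 active means mean inhibition across replicates above about 50%, limit read from the data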
# SENP6 conf: human SENP6 inhibition, confirmed; shares compounds with SENP7 block; recombinant SENP6, Z-RLRGG-aminoluciferin luminescence; inhibition, % at 12.5 µM; hit rate 58% among 6,200; AID 488915
# SENP7 confirm: human SENP7 inhibition, confirmed | shares compounds with SENP7 block | recombinant SENP7, Z-RLRGG-aminoluciferin luminescence, 40 min | inhibition, % at 12.5 µM | hit rate 69% among 6,200
# Casp3 select: selectivity test for SENP inhibitors: human caspase-3 inhibition. shares compounds with SENP7 block. AID 488918. purified caspase-3, Z-DEVD-aminoluciferin luminescence, 60 min. inhibition, % at 12.5 µM. hit rate 60% among 6,200;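 active means mean inhibition above about 50%, limit read from the data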;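 further: plate controls were enzyme with DMSO for no effect and wells without caspase-3 for full effect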
# Target sequence (P42574 28-227 limits assumed): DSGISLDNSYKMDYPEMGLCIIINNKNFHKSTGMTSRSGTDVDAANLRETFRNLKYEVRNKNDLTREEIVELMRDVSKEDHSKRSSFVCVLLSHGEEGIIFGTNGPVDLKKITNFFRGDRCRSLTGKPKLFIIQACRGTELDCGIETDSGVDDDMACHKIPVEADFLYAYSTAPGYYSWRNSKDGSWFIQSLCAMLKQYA
# Luc interf: interferes with luciferase luminescence in SENP counter-screen | Pre-incubated SENP8/Z-RLRGG-aminoluciferin, luciferase luminescence interference | AID 488919 | shares compounds with SENP7 block | inhibition, % at 12.5 µM | hit rate 39% among 6,200;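 active means mean inhibition above about 50% when retested at one dose, limit read from the data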;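 further: plate controls were DMSO wells with completed reaction for no effect and substrate without enzyme for full effect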
# Starred values were filed as active, the others as inactive; . = no result given. A selection: hits, their analogues and other compounds. The true share with any hit is near 2.4%.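 How the source made its calls, unless noted: active means mean inhibition above about 50% in the one-dose retest (limit read from the data); inactive means the rest.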
SMILES,SENP7 block,SENP6 block,SENP8 block-1,Platelet DG rel,SENP8 block-2,SENP8 conf,SENP6 conf,SENP7 confirm,Casp3 select,Luc interf
CC(C)C(=O)N1CCN(c2ccccc2NC(=S)NC(=O)/C=C/c2ccco2)CC1,0,13,18,.,0,.,.,.,.,.
Cc1ccc(C(=O)Nc2ccc(C(=O)N3CCCCC3)cc2)o1,78*,66*,3,7,48,58*,60*,89*,89*,68*
Cc1cccc(-c2noc(-c3c(C)noc3C)n2)c1,48,71*,26,-2,57*,29,38,52*,50,16
O=C(Nc1ncc([N+](=O)[O-])s1)c1ccccc1Br,76*,90*,28,1,86*,91*,90*,100*,94*,71*
O=C(Nc1cccc(Br)c1)c1cc2ccccc2o1,-11,94*,7,6,89*,94*,94*,101*,82*,88*
COc1ccc(-c2nc(C#N)c(NCCCN(C)C)o2)cc1OC,5,-23,-296,13,-4,.,.,.,.,.
O=C(Nc1cc(C(=O)Nc2ccccc2C(=O)O)cc(C(=O)Nc2ccccc2C(=O)O)c1)c1ccccc1,-1,16,-2,-7,10,.,.,.,.,.
Cc1ccc2nc(-c3cccnc3SCC(=O)N3c4ccccc4CC3C)[nH]c2c1 (stereo not given),-2,55*,-165,-1,33,29,23,70*,36,-2
NS(=O)(=O)c1cccc(NC(=O)COC(=O)Cc2n[nH]c(=O)c3ccccc23)c1,-3,6,6,.,-7,.,.,.,.,.
COc1ccc(N2C(=O)/C(=C/c3ccc([N+](=O)[O-])cc3)C=C2c2ccccc2)cc1,60*,-9,21,-17,1,7,7,9,7,2
Cc1ccc(F)c(Oc2cc(NN3CCCCC3)c([N+](=O)[O-])cc2[N+](=O)[O-])c1,5,6,32,-2,0,.,.,.,.,.
CC(C)(CO)CNC(=O)CCc1nnc(-c2ccc(-c3ccccc3)cc2)o1,-15,-10,-11,-17,-8,.,.,.,.,.
COc1ccc(CCNC(=O)CCC(=O)NC2CCCC(C)C2C)cc1OC (stereo not given),-2,7,10,9,-19,.,.,.,.,.
CCSc1nsc(NC(=O)Nc2cccc(OC)c2)n1,-3,17,2,-12,8,.,.,.,.,.
O=C(Nc1nc2ccc(F)cc2s1)c1cccs1,95*,91*,-95,3,92*,67*,96*,103*,93*,81*
Oc1sc(C=Nc2ccccc2)c2ccccc12,60*,28,-252,-1,62*,81*,83*,96*,53*,82*
Nc1c(N=Nc2ccccc2F)c(=O)[nH]n1-c1ccccc1,77*,80*,33,-3,55*,17,36,53*,24,14
Cc1ncoc1C(=O)Nc1ncc([N+](=O)[O-])s1,97*,95*,21,20,93*,99*,100*,103*,99*,98*
CC(C)CN(C(=O)c1cccs1)C1CCS(=O)(=O)C1 (stereo not given),1,-3,0,8,-6,.,.,.,.,.
CCOc1cc2c(C#N)c(N3CCOCC3)nc(N)c2c(N)n1,28,13,-411,7,4,.,.,.,.,.
CN(C)c1ccc(C(=O)/C=C/c2cccnc2)cc1,-8,-11,-22,-3,-10,.,.,.,.,.
C#CCOc1c(Br)cc(/C=C2/C(=O)ON=C2C)cc1OC,5,-10,6,5,4,.,.,.,.,.
O=C1/C(=C\c2ccco2)SC(=S)N1c1ccc(O)cc1,7,-5,13,-11,29,.,.,.,.,.
Cn1c(CCCNC(=O)c2ccco2)nc2ccccc21,.,.,10,.,.,.,.,.,.,.
CCCC(=O)Nc1nc2ccc(OCC)cc2s1,-15,-11,-2,-7,-6,.,.,.,.,.
SMILES,SENP7 block,SENP6 block,SENP8 block-1,Platelet DG rel,SENP8 block-2,SENP8 conf,SENP6 conf,SENP7 confirm,Casp3 select,Luc interf
Cc1nc(NCc2ccccc2)sc1C(=O)Nc1ccccc1,-27,-9,-6,-3,-25,.,.,.,.,.
O=C(/C=C/c1ccco1)Nc1ccc(-c2nc3ccccc3[nH]2)cc1,.,.,-80,-1,.,.,.,.,.,.
CCc1ccn2cc(-c3ccc4c(c3)OCO4)nc2c1,97*,96*,-412,50*,94*,97*,98*,102*,96*,96*
CCCCN1C(=O)/C(=C/C=C2\N(C)c3ccccc3C2(C)C)SC1=S,0,-1,.,5,-4,.,.,.,.,.
Cc1ccc2c(c1)C1CC(C)(O2)N(c2cccc(C(=O)N3CCN(c4ccccn4)CC3)c2)C(=O)N1 (stereo not given),1,3,9,-8,4,.,.,.,.,.
O=C(Nc1ccccc1C(=O)N/N=C/c1ccc(O)cc1)c1ccccc1,61*,65*,-128,124*,23,-5,3,81*,86*,64*
CCCS(=O)(=O)NC(=O)C1(C)CCN(C(=O)COc2ccc(Cl)cc2Cl)C1 (stereo not given),.,.,12,.,.,.,.,.,.,.
Cc1c(Cl)cc(C(C)C)c(O)c1CN1CCOCC1,.,.,-1,.,.,.,.,.,.,.
O=C(Nc1ccc2c(c1)CCC2)Nc1ccccc1Cl,94*,95*,1,13,91*,42,93*,72*,81*,17
CCOC(=O)c1sc(NC(=O)c2ccccc2)cc1C,94*,93*,-44,24,77*,57*,90*,100*,84*,39
CCC(=O)Nc1ccc(NC(=S)NC(=O)c2cc3ccccc3o2)cc1,3,-6,14,36,4,.,.,.,.,.
Cc1ccc(NC(=O)CN2CCc3cc4c(cc3C2)OCCCO4)cc1C,4,9,-22,0,2,.,.,.,.,.
O=C(Nc1ccc(S(=O)(=O)Nc2nccs2)cc1)c1ccc(=O)[nH]c1,5,9,-4,6,5,.,.,.,.,.
Cc1ccc(-c2nc(-c3ccncc3)no2)cc1,.,.,14,5,.,.,.,.,.,.
CC(C)(C)c1cnnn1-c1ccc(/C=N/Nc2ccc([N+](=O)[O-])cc2)cc1,-7,41,-100,-2,64*,4,3,-2,-2,-2
COc1cccc(N/C=C/C(=O)c2ccc(OC)c(OC)c2)c1,75*,89*,-271,11,64*,-9,70*,93*,70*,16
COc1ccc2nc(NC(=O)c3ccccc3O)sc2c1,82*,84*,-290,3,86*,42,38,70*,60*,5

# Bioassay records deposited in PubChem BioAssay by several laboratories.
